# About 530 (0.24%) of roughly 220,000 compounds were called active. No stated cut-off is given here; in the data, active means inhibition above about 13%; inconclusive means no clear call, values can overlap the other calls; inactive means below that. Shown is part of a subset that was picked to be rich in actives. Results with a measured potency or affinity are listed apart.
# Molecular target: Bifunctional protein GlmU (Mycobacterium tuberculosis (strain ATCC 25618 / H37Rv)) (UniProt P9WMN3)
# Assay: inhibition of mycobacterial GlmU enzyme – biochemical, glucosamine-1-phosphate acetyltransferase (AID 1376);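 further: 0% = complete reaction with vehicle and 100% = reaction without substrate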
# Details: M. tuberculosis GlmU acetyltransferase enzyme assay; active compounds read high;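 tested at 30 µM in the primary screen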
# Bifunctional protein GlmU (Mycobacterium tuberculosis (strain ATCC 25618 / H37Rv)), sequence (P9WMN3 whole entry, looked up): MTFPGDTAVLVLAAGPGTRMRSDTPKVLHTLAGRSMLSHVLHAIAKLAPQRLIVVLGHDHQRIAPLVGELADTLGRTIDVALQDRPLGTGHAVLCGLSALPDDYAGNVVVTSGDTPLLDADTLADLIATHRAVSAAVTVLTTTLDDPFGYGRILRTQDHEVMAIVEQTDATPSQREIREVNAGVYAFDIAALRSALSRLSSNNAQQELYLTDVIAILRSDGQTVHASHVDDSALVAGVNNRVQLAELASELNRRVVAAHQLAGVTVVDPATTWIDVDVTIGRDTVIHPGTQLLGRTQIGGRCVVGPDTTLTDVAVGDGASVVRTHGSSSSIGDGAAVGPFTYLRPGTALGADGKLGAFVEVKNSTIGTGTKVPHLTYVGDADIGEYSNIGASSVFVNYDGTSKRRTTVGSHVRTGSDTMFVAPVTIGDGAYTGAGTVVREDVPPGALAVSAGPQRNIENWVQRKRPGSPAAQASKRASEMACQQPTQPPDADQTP
row,Structure (SMILES),inhibition
1,COc1ccc(NC(=O)CNc2cccc(C#N)c2)cc1Cl,0.65% (inactive)
2,CC(C)CC(OC(=O)c1ccco1)C(=O)NC1CCCCC1 (stereo not drawn),14.8% (active)
3,COCCCNc1nc(SCc2ccccc2)nc2sc3c(c12)CCC3,12.8% (active)
4,Cc1cc(NC(=O)CSc2nc(-c3ccccc3)c(C#N)c(=O)[nH]2)no1,8.24% (inactive)
5,COc1ccc(C(CNC(=O)COc2ccccc2-c2ccccc2)N2CCOCC2)cc1 (stereo not drawn),-8.37% (inactive)
6,O=C1Nc2ccccc2/C1=N\N=C\c1ccc(O)c(O)c1,15% (active)
7,CC1(C)CC(=O)c2c(oc3cc(O)c(O)cc23)C1,-1.56% (inactive)
8,O=C(/C=C/c1ccco1)Nc1cc(Cl)ccc1C(=O)O,13% (active)
9,Cc1ccc2c(c1)cc(CN(Cc1cccs1)C(=O)c1ccco1)c1nnnn12,-1.3% (inactive)
10,O=C1NC(=O)N(c2ccccc2)C(=O)/C1=C/c1ccc(Sc2ccccc2)o1,19.6% (inactive)
11,Cc1cc(C(=O)NC(C)c2ccccc2)c2cc(F)ccc2n1 (stereo not drawn),2.48% (inactive)
12,Cc1ccccc1-n1c(-c2ccoc2C)n[nH]c1=S,5.31% (inactive)
13,O=C(Nc1cccc(NC(=O)c2nccc3ccccc23)c1)c1ccco1,-1.26% (inactive)
14,O=C(O)c1cc(-c2ccc(/C=N/Nc3ccc(Cl)cc3)o2)ccc1Cl,-0.42% (inactive)
15,Cc1cc(C(F)F)n2ncc(C(=O)NCc3ccc(F)cc3)c2n1,3.5% (inactive)
16,CCCS(=O)(=O)N1CCC(C(=O)N2CCN(Cc3ccccc3)CC2)CC1,30.1% (active)
17,CNc1c([N+](=O)[O-])cnn1-c1ccc(C)cc1,5.02% (inactive)
18,CCN(CC(=O)Nc1ccc(OC(F)F)cc1)C1CCCCC1,2.82% (inactive)
19,O=C1C2C(c3ccccc3)=NN(c3ccccc3)C2C(=O)N1c1ccccc1 (stereo not drawn),0.94% (inactive)
20,CCCC(=O)Nc1c(C)nn(C(=O)CCC)c1C,9.51% (inactive)
21,CCCCNC(=O)CNC(=S)N(CCCN1CCOCC1)Cc1cccs1,3.25% (inactive)
22,O=C(O)CN1C(=O)/C(=C/c2ccc(SCc3ccccc3)o2)SC1=S,18.9% (inactive)
23,O=C(c1ccccc1)N1CCN(Cc2c[nH]c3ccccc23)CC1,-4.61% (inactive)
24,Cc1cc(/C=C2\C(=O)NC(=O)N(c3ccc(F)cc3)C2=O)c(C)n1-c1cccc(C(=O)O)c1,2.99% (inactive)
25,COc1ccc(N(CC(=O)NN=C2CCCCCCC2)S(=O)(=O)c2ccccc2)cc1Cl,0.05% (inactive)
26,O=C(c1ccccc1)N1CCN=C1c1ccccc1,3.08% (inactive)

row,Structure (SMILES),inhibition
1,CCCCOc1ccc(Cc2n[nH]c(=S)n2N)cc1,12.8% (active)
2,CC(=O)N1CCCSC1=Nc1ccccc1,1.84% (inactive)
3,O=C(O)C(Cc1ccccc1)N1C(=O)/C(=C/C=C/c2ccco2)SC1=S (stereo not drawn),26.9% (active)
4,COc1cccc(N2[C@@H](CC(=O)O)c3cc(C(F)(F)F)ccc3S2(=O)=O)c1,7.93% (inactive)
5,Cc1c(F)cccc1NS(=O)(=O)c1ccc2c(c1)NC(=O)CO2,-2.89% (inactive)
6,Oc1cccc(/C=N/NC(=S)Nc2cccnc2)c1O,5.05% (inactive)
7,CSc1ncccc1C(=O)OCC(=O)NC1CCS(=O)(=O)C1 (stereo not drawn),3.34% (inactive)
8,CC(C)(C)C1CCC2(CC1)CC(=O)c1ccccc1O2 (stereo not drawn),0.53% (inactive)
9,O=C(O)c1cc(O)c2c(c1)C(=O)c1cc(O)cc(O)c1C2=O,13.3% (active)
10,O=C(Nc1ccc(O)cc1C(=O)O)c1ccc2c(c1)C(=O)N(Cc1ccco1)C2=O,4.38% (inactive)
11,Cc1ncc(S(=O)(=O)c2ccccc2)c(-c2ccccc2Cl)n1,4.86% (inactive)
12,CC(C)(C)P(=O)(N1CCOCC1)N1CCOCC1,-0.04% (inactive)
13,O=C(Nc1ccc(N2CCN(C(=O)c3cccs3)CC2)cc1)c1cccnc1,-0.33% (inactive)
14,COc1cc(/C=N/n2c(-c3n[nH]c4c3CCC4)n[nH]c2=S)ccc1O,1.56% (inactive)
15,COc1cc(OC)c(OC)cc1CN1CCC(O)CC1,0.1% (inactive)
16,COc1ccc(NC(=O)N(Cc2cccs2)Cc2cc3cc4c(cc3[nH]c2=O)OCO4)cc1,1.28% (inactive)
17,Cc1cccc2cc(C#N)c(NCc3ccccc3)nc12,1.49% (inactive)
18,CCC(=O)OCCNc1cc(Sc2nc3ccccc3[nH]2)c2nonc2c1[N+](=O)[O-],10.6% (inactive)
19,CCC(OC(=O)CC1Sc2ccccc2NC1=O)C(=O)NCC1CCCO1 (stereo not drawn),-4.76% (inactive)
20,COc1ccc(CCNC(=O)c2ccc3ccccc3n2)cc1OC,1.59% (inactive)
21,Nc1nc(=S)c2ncn(C3OC(CO)C(O)C3O)c2[nH]1 (stereo not drawn),20.9% (active)
22,c1ccc2oc(NC3=NCN(C4CCCCC4)CN3)nc2c1,0.06% (inactive)
23,N#CC1=C(N)Oc2c(oc(CO)cc2=O)C1c1ccsc1 (stereo not drawn),-2.69% (inactive)
24,Cc1ccc(-n2c(C)cc(/C=c3/sc4nc5ccccc5n4c3=O)c2C)cc1,0.75% (inactive)
25,O=C(O)C1Nc2c(O)cc(Cl)c([N+](=O)[O-])c2C2C=CCC12 (stereo not drawn),65% (active)
26,O=c1cc(O)c2c(=O)n(-c3ccccc3)c3c(c2o1)CCCCCC3,0.45% (inactive)

row,Structure (SMILES),inhibition
1,CCCCC(=O)Nc1ccc(C(=O)Nc2ccc(S(=O)(=O)Nc3ccc(C)cc3)cc2)cc1,3.43% (inactive)
2,CCCCOc1ccc(C(=O)N2CCC(C)CC2)cc1,-0.91% (inactive)
3,O=C1/C(=C/c2cccc(Br)c2)SC(=S)N1/N=C/c1cc([N+](=O)[O-])ccc1O,-5.24% (inactive)
4,COc1cc(C(=O)Nc2ccncc2)c([N+](=O)[O-])cc1OC,6.59% (inactive)
5,CCOC(=O)C1=C(C)N=C2SC(C)C(=O)N2C1c1ccc(OCC)c(OCC)c1 (stereo not drawn),14.7% (active)
6,CCOC(=O)N1CCN(c2c(NCc3ccc(N(C)C)cc3)c(=O)c2=O)CC1,-1.67% (inactive)
7,COc1ccc(-c2noc(C3CCCN(S(=O)(=O)c4cccc(Cl)c4C)C3)n2)cc1OC (stereo not drawn),1.44% (inactive)
8,CC(=O)Nc1ccc(NC(=O)COC(=O)[C@@H](NC(=O)c2ccc(F)cc2)C(C)C)cc1,-1.53% (inactive)
9,CCOC(=O)c1[nH]c2ccc(OC)cc2c1NC(=O)c1ccc2c(c1)OCO2,-4.48% (inactive)
10,COc1ccccc1Nc1nc(N)nc(CN2CCOCC2)n1,-4.21% (inactive)
11,Cc1ccc(C(C)C)cc1NC(=O)Nc1ccc([N+](=O)[O-])cc1,-2.4% (inactive)
12,COc1ccc(/C=N/NC(=O)c2ccccc2O)cc1Cn1cc([N+](=O)[O-])cn1,-1.22% (inactive)
13,Cc1ccc(C(=O)COC(=O)CNS(=O)(=O)c2ccccc2)cc1[N+](=O)[O-],-0.84% (inactive)
14,CCCCNC(=O)Oc1c(Br)cc2sc(=O)oc2c1Br,13.8% (active)
15,CSc1nc2ncc(C#N)cn2n1,-5.13% (inactive)
16,COc1ccc(Nc2ccc(N3C(=O)CCC3=O)cc2[N+](=O)[O-])cn1,2.73% (inactive)
17,O=C(O)CCCN1C(=O)c2ccc(C(=O)c3cccc([N+](=O)[O-])c3)cc2C1=O,2.64% (inactive)
18,CCCC(c1nnnn1CCc1ccccc1)N1CCN(C(=O)c2ccco2)CC1 (stereo not drawn),5.26% (inactive)
19,CC(/C=C1\SC(=S)N(NS(=O)(=O)c2ccccc2)C1=O)=C\c1ccccc1,5.96% (inactive)
20,O=C(COC(=O)/C=C/c1ccccc1[N+](=O)[O-])NC1CCS(=O)(=O)C1 (stereo not drawn),6.21% (inactive)
21,Cc1ccc2nc3c(nc2c1C)C(O)=C3O,2.69% (inactive)
22,CCOc1ccc(Cc2n[nH]c(=S)n2N)cc1,1.55% (inactive)
23,CN1CCN(C(=S)Nc2ccccc2Cl)CC1,7.2% (inactive)
24,COc1ccc(/C=N/n2c(-c3cc(C)[nH]n3)n[nH]c2=S)cc1OC,5.27% (inactive)
25,COC(=O)c1ccccc1NC(=O)N1CCN(c2ccccc2)CC1,-3.35% (inactive)
26,O=C(CSCc1ccccc1F)NCc1ccc(F)cc1,-1.92% (inactive)

row,Structure (SMILES),inhibition
1,CCCNC(=O)c1ccc(CNc2c(N3CCC(C(=O)OCC)CC3)c(=O)c2=O)cc1,-8.96% (inactive)
2,Cc1cccc(C)c1NC(=S)N/N=C1\CC2CC=CC12 (stereo not drawn),14.2% (active)
3,Cc1ccccc1NS(=O)(=O)c1ccc2c(c1)NC(=O)CO2,13.3% (active)
4,CCC(c1c(C)[nH]oc1=O)c1c(C)[nH]oc1=O,13.4% (active)
5,CC(=O)c1ccc(N2CCN(C(=O)/C=C/c3ccc4ccccc4n3)CC2)cc1,0.1% (inactive)
6,COC(=O)c1cnc(N2CCCN(S(=O)(=O)c3ccc(C(F)(F)F)cc3)CC2)nc1C(F)(F)F,1.89% (inactive)
7,CC(C)(C)c1ccc(/C=N/Nc2cccc(C(=O)O)c2)cc1,-6.54% (inactive)
8,Cc1cccc(N2CCN(C(=O)N3CCOCC3)CC2)c1C,13.8% (active)
9,O=C(Cc1ccc([N+](=O)[O-])cc1)NCc1ccc2c(c1)OCO2,-3.22% (inactive)
10,O=C(/C=C\c1ccco1)Oc1cccc2cccnc12,0.86% (inactive)
11,COc1ccc(NC(=O)/C(Cl)=C(/Cl)S(=O)Cc2ccc(Cl)cc2)cn1 (stereo not drawn),11.8% (inactive)
12,CCC(=O)Nc1ccc(Oc2ccc3c(c2)C(=O)N(c2ccc(O)cc2)C3=O)cc1,2.87% (inactive)
13,COc1ccc(C(=O)CSc2nnc(-c3ccco3)c(-c3ccco3)n2)cc1,12.8% (active)
14,Nc1nc(=S)c2ncn(C3CCCC3)c2[nH]1,7.24% (inactive)
15,Cc1cnc(C)c(N2CCC(C(=O)NC(C)c3cccs3)CC2)n1 (stereo not drawn),13.1% (active)
16,Cc1cc2ccccc2c(=O)n1CC(=O)NCC(=O)N1CCN(c2ccccc2F)CC1,-1.95% (inactive)
17,Cc1cc(C)n2ncc(C(=O)Nc3ccc4c(c3)OCO4)c2n1,1.37% (inactive)
18,COCCn1cnnc1SCC(=O)Nc1cccc(S(=O)(=O)N2CCCCCC2)c1,1.58% (inactive)
19,CC(C)(C)N1CC(C(=O)O)CC1=O (stereo not drawn),6.47% (inactive)
20,O=C(O)c1cccc(-n2cccc2/C=C2/NC(=O)N(c3cccc(Cl)c3)C2=O)c1,2.42% (inactive)
21,CC1CCc2sc(C(=O)OCC(=O)NCc3ccccc3)cc2C1 (stereo not drawn),-4.45% (inactive)
22,COc1cc(C(=O)O/N=C(\N)c2ccccn2)cc(OC)c1OC,13.3% (active)
23,O=C1N=c2ccccc2=C1c1sc(=S)n(NC(=O)c2cccc(O)c2)c1O,-0.24% (inactive)
24,COC(=O)c1ccc(OCCOc2ccccc2)cc1,14.7% (active)
25,CCN(CC)c1ccc(C=C2C(=O)OC3(CCCCC3)OC2=O)cc1,-3.43% (inactive)
